Records with an inconclusive call do not appear. Where a call stands in place of a potency, no number is given. Calls of active or inactive are those of the source. The call rests on the fitted dose curve; in most records, active means well fitted curve in the direction sought with a large enough effect in the repeat runs; inconclusive means weak or mixed curves; inactive means no such curve, though single readings can be large; an effect the other way counts as inactive or inconclusive.
Assay: qHTS RealTime-Glo MT Cell Viability Assay in HepG2 cells - 32 hour (AID 1224877); further: nearly all actives have a fitted effect of over 55% in size
Settings: RealTime-Glo luminescence; series mostly up to 76.8 µM
How it was run: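 HepG2 cells were seeded at 600 cells/well together with NanoLuc luciferase and a cell-permeant prosubstrate, preincubated 5 h at 37 C/5% CO2, then pin-dosed with compounds in DMSO. Nonlytic luminescence from viable cells was read at each time point.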
Potency means the concentration at half of the fitted maximal effect.

SMILES	Potency	activity change, negative = cytotoxic
NC(=O)CI	9.86 µM (active)	–
CCOC(=O)[C@]1(c2ccccc2)Oc2ccccc2[C@@H]1N	inactive	–
CCC(Cl)CCl (stereo not drawn)	inactive	–
Cc1ccccc1C(=O)Nc1cccc(OC(C)C)c1	inactive	–
O=C(O)C(F)(F)C(F)(F)C(F)(F)C(F)(F)C(F)(F)C(F)(F)C(F)(F)C(F)(F)C(F)(F)F	inactive	–
CCBr	inactive	–
CC(=O)CCC(C)=O	inactive	–
Nc1nc(=S)[nH][nH]1	inactive	–
CC(C)(Cl)[N+](=O)[O-]	inactive	–
CN1C[C@H](CNC(=O)OCc2ccccc2)C[C@@H]2c3cccc4c3c(cn4C)C[C@H]21	23.9 µM (active)	–
CC(=O)c1cc2c(cc1C)C(C)(C)C(C)CC2(C)C (stereo not drawn)	inactive	–
CCOP(=O)(OCC)Oc1ccc([N+](=O)[O-])cc1	inactive	–
COC(=O)C(Cl)C(=O)OC	inactive	–
O=C(NC(=O)c1c(F)cccc1F)Nc1ccc(OC(F)(F)C(F)OC(F)(F)F)c(Cl)c1 (stereo not drawn)	inactive	–
CC(C)N(CCC(C(N)=O)(c1ccccc1)c1ccccn1)C(C)C (stereo not drawn)	inactive	–
CCOP(O)OCC	inactive	–
O=C(O)CC(Cl)C(=O)O (stereo not drawn)	inactive	–
Nc1ccc([N+](=O)[O-])cc1[N+](=O)[O-]	inactive	–
NCC(CC(=O)O)c1ccc(Cl)cc1 (stereo not drawn)	–	-0.345% [at 0.29 µM] (inactive)
BrCC(Br)C1CCC(Br)C(Br)C1 (stereo not drawn)	inactive	–
CCC(C)(NC(=O)c1cc(Cl)c(C)c(Cl)c1)C(=O)CCl (stereo not drawn)	49.3 µM (active)	–
N#C/C(N)=C(/N)C#N	inactive	–
Cn1sc(Cl)cc1=O	inactive	–
CC(=O)C(C)(C)C	inactive	–
O=C(NCc1cccnc1)Nc1ccc([N+](=O)[O-])cc1	inactive	–
Cc1ccc(N)cc1C	inactive	–

Assay: A CellTox Green Cytotoxicity Assay to monitor cytotoxicity in HepG2 cells - 24 hour (AID 1224878); further: nearly all actives have a fitted effect of over 45% in size
Settings: CellTox Green fluorescence; series mostly up to 76.8 µM
How it was run: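 HepG2 cells were seeded together with the CellTox Green dye at 600 cells/well, left 5 h at 37 C/5% CO2, then given compounds in DMSO. Fluorescence from dye bound to dead-cell DNA was read repeatedly over 40 h of treatment at 37 C.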

SMILES	Potency	cytotoxicity
CCOC(=O)[C@]1(c2ccccc2)Oc2ccccc2[C@@H]1N	inactive	–
CCC(Cl)CCl (stereo not drawn)	inactive	–
Cc1ccccc1C(=O)Nc1cccc(OC(C)C)c1	inactive	–
O=C(O)C(F)(F)C(F)(F)C(F)(F)C(F)(F)C(F)(F)C(F)(F)C(F)(F)C(F)(F)C(F)(F)F	inactive	–
CCBr	inactive	–
CCOP(=O)(OCC)SCCSCC	inactive	–
CC(=O)CCC(C)=O	inactive	–
Nc1nc(=S)[nH][nH]1	inactive	–
c1ccc(CN2CCNCC2)cc1	inactive	–
CC(C)(Cl)[N+](=O)[O-]	inactive	–
CN1C[C@H](CNC(=O)OCc2ccccc2)C[C@@H]2c3cccc4c3c(cn4C)C[C@H]21	26.8 µM (active)	–
CC(=O)c1cc2c(cc1C)C(C)(C)C(C)CC2(C)C (stereo not drawn)	38.9 µM (active)	–
CCOP(=O)(OCC)Oc1ccc([N+](=O)[O-])cc1	inactive	–
COC(=O)C(Cl)C(=O)OC	inactive	–
O=C(NC(=O)c1c(F)cccc1F)Nc1ccc(OC(F)(F)C(F)OC(F)(F)F)c(Cl)c1 (stereo not drawn)	inactive	–
CCCCC(CC)COP(=O)(Oc1ccccc1)Oc1ccccc1 (stereo not drawn)	inactive	–

SMILES	Potency	cytotoxicity
CC(C)N(CCC(C(N)=O)(c1ccccc1)c1ccccn1)C(C)C (stereo not drawn)	inactive	–
CCOP(O)OCC	inactive	–
Nc1ccc([N+](=O)[O-])cc1[N+](=O)[O-]	inactive	–
NCC(CC(=O)O)c1ccc(Cl)cc1 (stereo not drawn)	–	-3.56% [at 0.29 µM] (inactive)
BrCC(Br)C1CCC(Br)C(Br)C1 (stereo not drawn)	inactive	–
N#C/C(N)=C(/N)C#N	inactive	–
BrCCCCBr	inactive	–
Cn1sc(Cl)cc1=O	inactive	–
C=CC(=O)NCNC(=O)C=C	inactive	–
S=C=NCc1ccccc1	inactive	–
C=CCN1CC[C@]23c4c5ccc(O)c4O[C@H]2C(=O)CC[C@@]3(O)[C@H]1C5	inactive	–
COC(C)(C)CCC[C@H](C)C/C=C/C(C)=C/C(=O)OC(C)C	inactive	–
CC(C)(OO)c1ccccc1	inactive	–
CC(=O)C(C)(C)C	inactive	–
O=C(NCc1cccnc1)Nc1ccc([N+](=O)[O-])cc1	inactive	–
Cc1ccc(N)cc1C	inactive	–
